Measured values: PubChem BioAssay AID1159580 (chemical genetic matrix, 2015)
The campaign covered roughly 5,500 compounds. About 2,000 (36%) were called active. Inconclusive results (about 18%) are left out. No stated cut-off is given here; in the data, active means normalized growth mostly below about 0.91 (no sharp cut-off); inconclusive means no clear call, values can overlap the other calls; inactive means mostly above about 0.92. Some of the results follow.

Assay: chemical genetic growth profiling, strain panel (AID 1159580);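 further: tested at 20 µM; growth read once vehicle control cultures reached saturation at 30 °C; 1 = growth at the plate median or of vehicle wells; lower values mean less growth of the strain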
Conditions: S. cerevisiae deletion strains, growth OD

Measured: normalized growth

O=[N+]([O-])c1ccc(ON=C2CCCCC2)c([N+](=O)[O-])c1
inactive: locus YAR019C, strain CDC15, hits give low values 0.982 | locus YBL105C, strain PKC1, hits give low values 0.998 | locus YBR135W, strain CKS1, hits give low values 0.997 | locus YBR136W, strain MEC1, hits give low values 0.996 | locus YBR160W, strain CDC28, hits give low values 0.997 | locus YDL017W, strain CDC7, hits give low values 0.995 | locus YDL028C, strain MPS1, hits give low values 0.988 | locus YDL108W, strain KIN28, hits give low values 1 | locus YDL132W, strain cdc53, hits give low values 0.981 | locus YDL214C, strain PRR2, hits give low values 0.875 | locus YDR054C, strain cdc34, hits give low values 0.981 | locus YDR226W, strain ADK1, hits give low values 0.987 | locus YDR477W, strain SNF1, hits give low values 0.827 | locus YER123W, strain YCK3, hits give low values 0.722 | locus YER133W, strain GLC7, hits give low values 0.786 | locus YFL009W, strain cdc4, hits give low values 0.975 | locus YFL029C, strain CAK1, hits give low values 0.987 | locus YFR003C, strain YPI1, hits give low values 0.999 | locus YFR019W, strain FAB1, hits give low values 0.887 | locus YFR028C, strain CDC14, hits give low values 0.983 | locus YGR040W, strain KSS1, hits give low values 0.84 | locus YGR052W, strain FMP48, hits give low values 0.877 | locus YGR092W, strain DBF2, hits give low values 0.602 | locus YHR079C, strain IRE1, hits give low values 0.721 | locus YHR082C, strain KSP1, hits give low values 0.966 | locus YIL147C, strain SLN1, hits give low values 0.984 | locus YJL095W, strain BCK1, hits give low values 0.568 | locus YJL128C, strain PBS2, hits give low values 0.995 | locus YJL157C, strain FAR1, hits give low values 0.84 | locus YJR016C, strain ILV3, hits give low values 0.981 | locus YJR066W, strain TOR1, hits give low values 0.801 | locus YKL067W, strain YNK1, hits give low values 0.853 | locus YKL101W, strain HSL1, hits give low values 0.879 | locus YKL193C, strain SDS22, hits give low values 0.988 | locus YKL203C, strain TOR2, hits give low values 0.797 | locus YLR133W, strain CKI1, hits give low values 0.88 | locus YLR403W, strain SFP1, hits give low values 0.798 | locus YML070W, strain DAK1, hits give low values 0.852 | locus YMR001C, strain CDC5, hits give low values 0.989 | locus YMR205C, strain PFK2 (second series), hits give low values 0.865 | locus YMR277W, strain FCP1, hits give low values 0.989 | locus YNL006W, strain LST8, hits give low values 0.991 | locus YNL020C, strain ARK1, hits give low values 0.881 | locus YNL161W, strain CBK1, hits give low values 0.984 | locus YNL183C, strain NPR1, hits give low values 0.795 | locus YNL207W, strain RIO2, hits give low values 0.969 | locus YNL222W, strain SSU72, hits give low values 1 | locus YNL307C, strain MCK1 (second series), hits give low values 0.699 | locus YOL078W, strain AVO1, hits give low values 0.993 | locus YOL136C, strain PFK27, hits give low values 0.878 | locus YOR061W, strain CKA2, hits give low values 0.865 | locus YOR119C, strain RIO1, hits give low values 0.839 | locus YOR231W, strain MKK1, hits give low values 0.776 | locus YOR329C, strain SCD5, hits give low values 0.994 | locus YPL031C, strain PHO85, hits give low values 0.808 | locus YPL153C, strain RAD53, hits give low values 0.774 | locus YPL204W, strain HRR25, hits give low values 0.74 | locus YPL209C, strain IPL1, hits give low values 0.983 | locus YPR025C, strain CCL1, hits give low values 1 | locus YPR106W, strain ISR1, hits give low values 0.976 | locus YPR111W, strain DBF20, hits give low values 0.974 | strain NNK1, hits give low values 0.975 | strain TSCII, hits give low values 0.968
active: locus YDL101C, strain DUN1, hits give low values 0.876 | locus YDR052C, strain DBF4, hits give low values 0.904 | locus YHR030C, strain SLT2, hits give low values 0.608 | locus YHR205W, strain SCH9, hits give low values 0.448 | locus YJR066W, strain TOR1 (second series), hits give low values 0.429 | locus YKL048C, strain ELM1, hits give low values 0.783 | locus YLR113W, strain HOG1, hits give low values 0.749 | locus YPL256C, strain CLN2, hits give low values 0.765

O=[N+]([O-])c1ccc(O[C@@H]2O[C@H](CO)[C@@H](O)[C@H](O)[C@H]2F)c([N+](=O)[O-])c1
inactive: locus YAL040C, strain CLN3, hits give low values 0.994 | locus YCL061C, strain MRC1 (second series), hits give low values 0.991 | locus YDR150W, strain NUM1, hits give low values 0.991 | locus YDR363W, strain ESC2, hits give low values 1.03 | locus YER002W, strain NOP16, hits give low values 0.969 | locus YGR078C, strain PAC10, hits give low values 1.01 | locus YNL175C, strain NOP13, hits give low values 0.986 | locus YNL197C, strain WHI3, hits give low values 0.995 | locus YNL224C, strain SQS1, hits give low values 0.984 | locus YOR083W, strain WHI5 (second series), hits give low values 1.02
